Measured values from PubChem BioAssay.
Active and inactive are the calls of the source.

Tests used:
[1] = binders of probe aFSTL3 on microarray, primary screen, stem cell growth factor project, biochemical, small-molecule microarray, fluorescence 635/667 (AID 1064); conditions: higher = more signal;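 further: measures binding of the biotinylated anti-FSTL3 antibody to printed compounds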
[2] = binders from COS7 lysate, DM2A8 probe, primary screen, torsin A project, cell lysate, small-molecule microarray, fluorescence 635/667 (AID 1065); conditions: higher = more signal, COS7 lysate expressing mutant human TOR1A
[3] = binders of probe aFGF2 on microarray, primary screen, stem cell growth factor project, biochemical, small-molecule microarray, fluorescence 635/667 (AID 1067); conditions: higher = more signal;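 further: measures binding of biotinylated aFGF2 protein to printed compounds on slides; z-score merges feature fluorescence and signal-to-noise across triplicate slides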
[4] = binders of probe aFGF10 on microarray, primary screen, stem cell growth factor project, biochemical, small-molecule microarray, fluorescence 635/667 (AID 1071); conditions: higher = more signal;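 further: score merges 667 nm spot intensity and signal to noise from triplicate slides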
[5] = molecular target: Neurogenic locus notch homolog protein 2 (Homo sapiens) (UniProt Q04721); assay: Notch2 binders on small-molecule microarrays, primary screen, biochemical, small-molecule microarray, 635 nm fluorescence, stem cell growth factors (AID 1073); conditions: Notch2 binding, higher = more signal
[6] = molecular target: Pro-neuregulin-1, membrane-bound isoform (Homo sapiens) (UniProt Q02297); assay: NRG1 binders on small-molecule microarrays, primary screen, psychiatric disease protein project, biochemical, small-molecule microarray, fluorescence 635/667 (AID 1075); conditions: NRG1 binding, 635 nm fluorescence, higher = more signal;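 further: score combines 667 nm spot fluorescence with signal to noise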
Sequence of Pro-neuregulin-1, membrane-bound isoform (Homo sapiens) (Q02297 whole entry, looked up, the tested form may be a part, canonical isoform): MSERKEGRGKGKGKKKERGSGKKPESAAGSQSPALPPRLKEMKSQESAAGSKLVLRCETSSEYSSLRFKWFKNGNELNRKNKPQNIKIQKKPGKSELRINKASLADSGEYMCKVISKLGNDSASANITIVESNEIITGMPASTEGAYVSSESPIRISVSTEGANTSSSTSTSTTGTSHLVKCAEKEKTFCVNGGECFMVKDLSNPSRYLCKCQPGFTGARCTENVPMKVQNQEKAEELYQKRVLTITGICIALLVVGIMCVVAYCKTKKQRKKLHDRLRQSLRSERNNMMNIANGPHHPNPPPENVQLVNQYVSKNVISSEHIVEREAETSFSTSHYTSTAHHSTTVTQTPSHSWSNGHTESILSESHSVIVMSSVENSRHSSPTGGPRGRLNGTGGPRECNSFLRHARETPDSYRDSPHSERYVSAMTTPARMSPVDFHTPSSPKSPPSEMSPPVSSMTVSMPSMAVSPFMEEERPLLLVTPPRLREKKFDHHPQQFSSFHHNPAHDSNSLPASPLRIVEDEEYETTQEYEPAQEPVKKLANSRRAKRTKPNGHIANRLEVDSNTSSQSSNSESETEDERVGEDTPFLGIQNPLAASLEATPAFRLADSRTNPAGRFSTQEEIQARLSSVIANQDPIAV

[7] = system: Neuregulin-1 EGF-like domain; assay: binders of neuregulin-1 EGF-like domain, primary screen, biochemical, small-molecule microarray, 635 nm fluorescence (AID 1081); conditions: small-molecule microarray binding, higher = more signal;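 further: binding of the protein to compounds printed on small-molecule microarray slides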
[8] = FRG1 promoter luciferase signal modulators, primary screen, FRG1 inhibition for FSHD, cell-based, C2C12 myotubes, firefly/Renilla luciferase, luminescence (AID 1084); conditions: higher = more signal, called active from +8 up or from −8 down
[9] = binders of probe aFST on microarray, primary screen, stem cell growth factor project, biochemical, small-molecule microarray, fluorescence 635/667 (AID 1086); conditions: higher = more signal;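 further: score merges 667 nm fluorescence with signal-to-noise of each printed compound spot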
[10] = binders of probe aHhip on microarray, primary screen, stem cell growth factor project, biochemical, small-molecule microarray, fluorescence 635/667 (AID 1087); conditions: higher = more signal;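 further: score merges spot fluorescence at 667nm with spot signal to noise ratio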
[11] = system: PRMT1 (protein arginine N-methyltransferase 1); assay: PRMT1 binders on small-molecule microarrays, primary screen, biochemical, small-molecule microarray, 635 nm fluorescence (AID 1088); conditions: small-molecule microarray binding, higher = more signal;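 further: binding of Prmt1 protein to compounds spotted on small-molecule microarray slides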
[12] = yeast growth modulation, basal conditions, primary screen, YJM789 clinical isolate, OD600, 24 h (AID 1089);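 further: growth of clinical yeast isolate S. cerevisiae YJM 789 seeded 1000 cells per well; test concentration not given here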; conditions: S. cerevisiae YJM789 growth, higher = more signal, called active from +8 up or from −8 down
[13] = fission yeast growth modulation, primary screen, strain 972, OD600, 24 h, no modulator (AID 1090);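 further: basal condition with compound alone and no growth modifier present; test concentration not given here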; conditions: S. pombe 972 growth, higher = more signal, called active from +8 up or from −8 down
[14] = S. cerevisiae growth modulation with rapamycin, primary screen, strain BY4716, OD600, 96 h (AID 1091); conditions: higher = more signal, called active from +8 up or from −8 down; further: test concentration not given here
[15] = molecular target: Torsin-1A-interacting protein 2 (Homo sapiens) (UniProt Q8NFQ8); assay: LULL1 binders on small-molecule microarray, primary screen, cell lysate, human LULL1 lysate, 635/667 nm fluorescence (AID 1092); conditions: hLULL1 lysate binding, 635 nm fluorescence, higher = more signal;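 further: probe is lysate of COS7 cells overexpressing human LULL1; score merges per-feature 667 nm fluorescence with signal-to-noise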
Sequence of Torsin-1A-interacting protein 2 (Homo sapiens) (Q8NFQ8 whole entry, looked up): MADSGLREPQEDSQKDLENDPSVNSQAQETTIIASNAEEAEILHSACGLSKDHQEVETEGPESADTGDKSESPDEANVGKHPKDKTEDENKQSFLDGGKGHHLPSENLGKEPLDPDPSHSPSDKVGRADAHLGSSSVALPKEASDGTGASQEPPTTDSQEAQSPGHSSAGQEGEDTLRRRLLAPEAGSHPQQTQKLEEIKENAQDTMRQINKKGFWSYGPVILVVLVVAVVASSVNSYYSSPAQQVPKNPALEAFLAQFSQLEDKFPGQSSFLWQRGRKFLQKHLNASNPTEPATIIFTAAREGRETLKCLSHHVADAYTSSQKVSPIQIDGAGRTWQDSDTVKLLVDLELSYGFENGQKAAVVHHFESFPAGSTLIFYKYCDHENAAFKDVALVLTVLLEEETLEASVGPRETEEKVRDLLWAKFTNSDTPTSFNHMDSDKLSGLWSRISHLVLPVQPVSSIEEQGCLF

[16] = E. coli growth modulation, two-sided OD650, primary screen, E. coli filamentation project, strain DRC41, 24 h (AID 1093); conditions: OD650, 24 h, higher = more signal, called active from +8 up or from −8 down;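 further: MC1000 strain lacking acrAB efflux and sulA so SOS filamentation is blocked; test concentration not given here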
[17] = small-molecule microarray binders of probe aLefty2, primary screen, biochemical, biotinylated probe, 635/667 nm fluorescence (AID 1094); conditions: higher = more signal;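 further: score merges spot fluorescence near 667 nm with spot signal-to-noise ratio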
[18] = system: Noggin (protein binding on small-molecule microarray); assay: Noggin binders on small-molecule microarray, primary screen, biochemical, 635/667 nm fluorescence (AID 1095); conditions: 635 nm fluorescence, higher = more signal;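 further: score merges 667 nm feature fluorescence with signal to noise over triplicate slides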
[19] = molecular target: Neurogenic locus notch homolog protein 3 (Homo sapiens) (UniProt Q9UM47); assay: NOTCH3 binders on small-molecule microarray, primary screen, biochemical, 635/667 nm fluorescence (AID 1096); conditions: NOTCH3 binding, 635 nm fluorescence, higher = more signal
Sequence of Neurogenic locus notch homolog protein 3 (Homo sapiens) (Q9UM47 whole entry, looked up): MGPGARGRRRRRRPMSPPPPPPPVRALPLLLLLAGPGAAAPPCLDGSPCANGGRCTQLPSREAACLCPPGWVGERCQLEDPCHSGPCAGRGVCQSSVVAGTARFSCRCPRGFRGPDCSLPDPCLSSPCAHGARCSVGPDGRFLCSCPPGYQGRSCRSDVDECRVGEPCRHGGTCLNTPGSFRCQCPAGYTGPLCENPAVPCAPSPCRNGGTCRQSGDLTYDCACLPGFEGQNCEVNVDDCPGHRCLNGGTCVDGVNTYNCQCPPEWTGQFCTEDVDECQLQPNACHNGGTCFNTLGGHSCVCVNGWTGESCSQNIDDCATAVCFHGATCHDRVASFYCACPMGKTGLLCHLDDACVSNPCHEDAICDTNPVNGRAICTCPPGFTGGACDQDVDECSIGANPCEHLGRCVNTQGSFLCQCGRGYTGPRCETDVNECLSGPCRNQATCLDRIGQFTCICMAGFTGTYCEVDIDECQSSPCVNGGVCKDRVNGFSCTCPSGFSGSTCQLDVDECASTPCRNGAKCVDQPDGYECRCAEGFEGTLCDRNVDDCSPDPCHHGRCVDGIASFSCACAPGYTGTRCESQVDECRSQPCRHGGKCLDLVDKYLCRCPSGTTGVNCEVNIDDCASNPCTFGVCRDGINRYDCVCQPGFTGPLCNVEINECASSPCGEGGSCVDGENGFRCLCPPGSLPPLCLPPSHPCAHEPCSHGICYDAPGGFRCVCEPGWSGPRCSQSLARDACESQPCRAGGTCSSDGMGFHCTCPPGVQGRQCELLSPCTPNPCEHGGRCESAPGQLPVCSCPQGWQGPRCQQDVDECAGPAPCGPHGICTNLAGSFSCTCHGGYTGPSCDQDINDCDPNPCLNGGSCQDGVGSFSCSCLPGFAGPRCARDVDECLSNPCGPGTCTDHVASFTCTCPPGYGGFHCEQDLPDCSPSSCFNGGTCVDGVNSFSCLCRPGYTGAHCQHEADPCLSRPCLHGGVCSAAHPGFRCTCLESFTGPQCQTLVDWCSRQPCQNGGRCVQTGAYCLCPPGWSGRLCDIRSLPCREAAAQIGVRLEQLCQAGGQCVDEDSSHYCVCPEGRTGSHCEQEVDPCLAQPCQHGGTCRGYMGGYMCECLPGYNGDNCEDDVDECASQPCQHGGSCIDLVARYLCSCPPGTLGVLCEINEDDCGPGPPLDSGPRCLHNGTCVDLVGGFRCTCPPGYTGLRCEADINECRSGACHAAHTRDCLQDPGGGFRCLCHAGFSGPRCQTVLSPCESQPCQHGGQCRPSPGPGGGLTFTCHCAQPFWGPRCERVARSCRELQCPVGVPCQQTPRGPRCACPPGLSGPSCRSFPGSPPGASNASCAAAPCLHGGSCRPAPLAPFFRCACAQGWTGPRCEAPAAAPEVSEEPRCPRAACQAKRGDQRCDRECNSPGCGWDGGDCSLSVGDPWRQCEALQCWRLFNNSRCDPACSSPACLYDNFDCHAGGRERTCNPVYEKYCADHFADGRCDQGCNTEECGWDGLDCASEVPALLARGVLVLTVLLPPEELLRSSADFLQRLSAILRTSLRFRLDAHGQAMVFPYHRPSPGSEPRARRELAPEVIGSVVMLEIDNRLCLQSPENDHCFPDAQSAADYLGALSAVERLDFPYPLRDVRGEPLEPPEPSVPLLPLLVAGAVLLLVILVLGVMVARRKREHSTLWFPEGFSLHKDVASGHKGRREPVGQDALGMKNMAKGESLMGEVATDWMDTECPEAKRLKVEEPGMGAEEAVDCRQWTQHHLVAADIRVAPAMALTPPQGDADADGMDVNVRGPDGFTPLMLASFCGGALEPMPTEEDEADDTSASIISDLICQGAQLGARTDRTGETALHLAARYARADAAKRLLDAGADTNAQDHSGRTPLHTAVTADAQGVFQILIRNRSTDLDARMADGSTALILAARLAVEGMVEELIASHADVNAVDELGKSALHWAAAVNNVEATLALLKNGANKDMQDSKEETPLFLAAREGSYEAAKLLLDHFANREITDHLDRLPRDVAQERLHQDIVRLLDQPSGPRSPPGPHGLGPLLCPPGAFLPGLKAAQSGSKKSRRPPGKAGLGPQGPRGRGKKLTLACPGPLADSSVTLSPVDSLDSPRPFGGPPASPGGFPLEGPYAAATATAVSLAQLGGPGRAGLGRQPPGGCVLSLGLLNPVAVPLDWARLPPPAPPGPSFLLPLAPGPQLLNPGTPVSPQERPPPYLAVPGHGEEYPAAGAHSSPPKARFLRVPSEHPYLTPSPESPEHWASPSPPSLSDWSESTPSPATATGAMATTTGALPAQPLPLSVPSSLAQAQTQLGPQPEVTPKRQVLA

[20] = small-molecule microarray binders of probe aEGFR, primary screen, biochemical, biotinylated probe, 635/667 nm fluorescence (AID 1097); conditions: higher = more signal;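 further: probe is a biotinylated anti-EGFR antibody binding compounds printed on slides; score combines fluorescence near 667 nm and signal to noise of each spot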

SMILES: CCCC/C=C/[C@H]([C@@H](O)Cc1ccccc1)N(CC#Cc1ccccc1)Cc1ccccc1Br
- composite z-score [1]: 1.22
- composite z-score [2]: -0.37
- composite z-score [3]: -0.21
- composite z-score [4]: -1.17
- composite z-score [5]: -0.749
- composite z-score [6]: -0.169
- composite z-score [7]: -0.291
- z-score [8]: -0.506 (inactive)
- composite z-score [9]: -0.74
- composite z-score [10]: -0.584
- composite z-score [11]: -0.439
- z-score [12]: 0.933 (inactive)
- z-score [13]: -0.972 (inactive)
- z-score [14]: 0.0956 (inactive)
- composite z-score [15]: -0.0817
- z-score [16]: 2.92 (inactive)
- composite z-score [17]: 0.0735
- composite z-score [18]: -2.07
- composite z-score [19]: -1.4
- composite z-score [20]: -0.428

SMILES: COC(=O)[C@@]1(Cc2ccccc2CN=[N+]=[N-])N=C(c2ccc(OCCCO)cc2)O[C@H]1c1ccccc1N=[N+]=[N-]
- composite z-score [1]: 0.127
- composite z-score [2]: -0.523
- composite z-score [3]: -0.0004
- composite z-score [4]: -0.259
- composite z-score [5]: 0.167
- composite z-score [6]: 1.09
- composite z-score [7]: 1.13
- z-score [8]: 1.17 (inactive)
- composite z-score [9]: 0.19
- composite z-score [10]: 0.0826
- composite z-score [11]: 1.42
- z-score [12]: 0.763 (inactive)
- z-score [13]: 2.17 (inactive)
- z-score [14]: 36 (active)
- composite z-score [15]: 2.18
- z-score [16]: 0.0738 (inactive)
- composite z-score [17]: -0.184
- composite z-score [18]: 0.0678
- composite z-score [19]: 0.698
- composite z-score [20]: -0.0372

SMILES: O=C1OCCC=C[C@H]2OC34C=CCN(Cc5ccccc5)C(=O)[C@H]3N(CCO)C(=O)[C@@H]4C12 (stereo not given in full)
- composite z-score [1]: 0.672
- composite z-score [2]: -0.465
- composite z-score [3]: -0.183
- composite z-score [4]: -0.575
- composite z-score [5]: -0.607
- composite z-score [6]: -0.419
- composite z-score [7]: -0.574
- z-score [8]: 0.135 (inactive)
- composite z-score [9]: -0.402
- composite z-score [10]: -0.0645
- composite z-score [11]: -1.05
- z-score [12]: -2.04 (inactive)
- z-score [13]: -4.14 (inactive)
- z-score [14]: -1.5 (inactive)
- composite z-score [15]: -0.89
- z-score [16]: 2.71 (inactive)
- composite z-score [17]: -0.172
- composite z-score [18]: -0.526
- composite z-score [19]: -0.634
- composite z-score [20]: -0.304

SMILES: COc1cc([C@@H]2N[C@H](C(=O)O)Cc3c2[nH]c2ccccc32)cc(OC)c1OC
- composite z-score [1]: -0.534
- composite z-score [2]: 0.55
- composite z-score [3]: -0.0806
- composite z-score [4]: 0.28
- composite z-score [5]: 0.507
- composite z-score [6]: 0.0318
- composite z-score [7]: -0.205
- z-score [8]: -0.643 (inactive)
- composite z-score [9]: -0.134
- composite z-score [10]: 0.338
- composite z-score [11]: -0.504
- z-score [12]: -0.258 (inactive)
- z-score [13]: -0.581 (inactive)
- z-score [14]: -0.611 (inactive)
- composite z-score [15]: 0.235
- z-score [16]: 0.233 (inactive)
- composite z-score [17]: -0.123
- composite z-score [18]: 0.367
- composite z-score [19]: 0.475
- composite z-score [20]: -0.0069

SMILES: COc1cc2c(cc1OC)CN(C(=O)[C@H]1[C@@H]3C(=O)O[C@@H](c4ccccc4)[C@@H](c4ccccc4)N3[C@@H](c3ccccc3OCCO)[C@]13C(=O)Nc1ccc(C#CC4(O)CCCCCC4)cc13)CC2
- composite z-score [1]: -0.0648
- composite z-score [2]: 0.705
- composite z-score [3]: 0.0605
- composite z-score [4]: 1.01
- composite z-score [5]: 1.1
- composite z-score [6]: 1.76
- composite z-score [7]: 1.35
- z-score [8]: -2.24 (inactive)
- composite z-score [9]: 0.319
- composite z-score [10]: 0.245
- composite z-score [11]: 1.55
- z-score [12]: 1.71 (inactive)
- z-score [13]: 0.519 (inactive)
- z-score [14]: 4.28 (inactive)
- composite z-score [15]: 2.83
- z-score [16]: 2.54 (inactive)
- composite z-score [17]: 0.0028
- composite z-score [18]: 1.19
- composite z-score [19]: 1.11
- composite z-score [20]: 0.0965

SMILES: COCCOC(=O)N1C(=O)[C@@]2(c3cc(C#CCNC(N)=O)ccc31)[C@H](c1ccc(OCCO)cc1)N1[C@H](c3ccccc3)[C@H](c3ccccc3)OC(=O)[C@H]1[C@@H]2C(=O)Nc1nc2ccccc2s1
- composite z-score [1]: 1.02
- composite z-score [2]: 0.208
- composite z-score [3]: -0.0399
- composite z-score [4]: 0.371
- composite z-score [5]: -0.97
- composite z-score [6]: 0.396
- composite z-score [7]: -0.757
- z-score [8]: 3.98 (inactive)
- composite z-score [9]: 0.98
- composite z-score [10]: 0.136
- composite z-score [11]: 0.75
- z-score [12]: 1.55 (inactive)
- z-score [13]: 1.11 (inactive)
- z-score [14]: 3.55 (inactive)
- composite z-score [15]: 0.376
- z-score [16]: 2.56 (inactive)
- composite z-score [17]: 0.162
- composite z-score [18]: 0.895
- composite z-score [19]: 0.865
- composite z-score [20]: 0.0894

SMILES: COC(=O)[C@H]1[C@@H]2COc3ccccc3[C@H]2N[C@H]1C(=O)OC
- composite z-score [1]: -0.241
- composite z-score [2]: -0.0479
- composite z-score [3]: -0.139
- composite z-score [4]: 0.255
- composite z-score [5]: 0.419
- composite z-score [6]: 0.281
- composite z-score [7]: 0.428
- z-score [8]: 0.44 (inactive)
- composite z-score [9]: 0.168
- composite z-score [10]: -0.189
- composite z-score [11]: 0.213
- z-score [12]: -0.501 (inactive)
- z-score [13]: -8.98 (active)
- z-score [14]: 0.265 (inactive)
- composite z-score [15]: 0.584
- z-score [16]: 0.694 (inactive)
- composite z-score [17]: 0.0111
- composite z-score [18]: 0.208
- composite z-score [19]: 0.422
- composite z-score [20]: -0.152

SMILES: C=CCC(OC(C)=O)[C@@H]1[C@@H](N(Cc2ccc(-c3ccccc3)cc2)C(=O)c2ccc(-c3ccccc3)cc2)c2cc(OCCCO)ccc2N1C(=O)Cc1ccc(OC)cc1 (stereo not given in full)
- composite z-score [1]: -0.28
- composite z-score [2]: 0.354
- composite z-score [3]: -0.0676
- composite z-score [4]: 0.27
- composite z-score [5]: -0.142
- composite z-score [6]: 0.0866
- composite z-score [7]: -0.261
- z-score [8]: 0.826 (inactive)
- composite z-score [9]: 0.391
- composite z-score [10]: -0.189
- composite z-score [11]: -0.22
- z-score [12]: -0.809 (inactive)
- z-score [13]: 0.202 (inactive)
- z-score [14]: -0.253 (inactive)
- composite z-score [15]: 0.669
- z-score [16]: -0.685 (inactive)
- composite z-score [17]: -0.0096
- composite z-score [18]: -0.0508
- composite z-score [19]: -0.0122
- composite z-score [20]: -0.0994

SMILES: CCOC(=O)C[C@H]1[C@H](OC(=O)c2ccccc2-c2ccccc2)[C@@H](NC(=O)C2CCCCC2)c2cc(OCCCO)ccc2N1C(=O)c1ccccc1
- composite z-score [1]: -0.43
- composite z-score [2]: 0.0236
- composite z-score [3]: -0.041
- composite z-score [4]: 0.687
- composite z-score [5]: 0.797
- composite z-score [6]: 0.0516
- composite z-score [7]: 0.652
- z-score [8]: 0.404 (inactive)
- composite z-score [9]: 0.0322
- composite z-score [10]: -0.0047
- composite z-score [11]: 0.884
- z-score [12]: 1.2 (inactive)
- z-score [13]: 0.543 (inactive)
- z-score [14]: 1 (inactive)
- composite z-score [15]: 0.928
- z-score [16]: 2.19 (inactive)
- composite z-score [17]: -0.0498
- composite z-score [18]: 0.203
- composite z-score [19]: 0.352
- composite z-score [20]: 0.232

SMILES: COC(=O)C1=C(C)N(Cc2ccccc2)c2c(C(=O)OC)c(C(=O)OC)c(C(=O)OC)c(=O)n2[C@@H]1c1ccccc1
- composite z-score [1]: -0.274
- composite z-score [2]: 0.657
- composite z-score [3]: -0.0181
- composite z-score [4]: 0.282
- composite z-score [5]: 0.898
- composite z-score [6]: 0.289
- composite z-score [7]: 0.721
- z-score [8]: 0.365 (inactive)
- composite z-score [9]: 0.224
- composite z-score [10]: -0.0994
- composite z-score [11]: 0.269
- z-score [12]: -0.677 (inactive)
- z-score [13]: -1.75 (inactive)
- z-score [14]: -0.389 (inactive)
- composite z-score [15]: 0.309
- z-score [16]: 0.535 (inactive)
- composite z-score [17]: -0.195
- composite z-score [18]: 0.433
- composite z-score [19]: 0.699
- composite z-score [20]: -0.065
